This passage reports z-score results from PubChem BioAssay.

Calls of active or inactive are those of the source.

The assay in a line: budding yeast growth changes without added modifier – OD600, strain BY4716, 24 h, basal condition, primary screen (AID 1173). To be noted: S. cerevisiae BY4716 growth, OD600, 24 h; higher = more signal, called active from +8 up or from −8 down.
On to `C=CCC(OC(C)=O)[C@@H]1[C@@H](N(Cc2ccc(-c3ccccc3)cc2)C(=O)Cc2ccc(OC)cc2)c2cc(OCCCO)ccc2N1C(=O)c1ccc2ccccc2n1` (stereo not given in full), for which the z-score is -0.594 (inactive).

On to `COc1ccc(C#Cc2ccc3c(c2)[C@]2(C(=O)N3)[C@H](C(=O)NC[C@H](O)c3ccccc3)[C@H]3C(=O)O[C@H](c4ccccc4)[C@H](c4ccccc4)N3[C@@H]2c2ccc(OCCO)cc2)cc1`, for which the z-score is 2.22 (inactive).

Regarding `COCCOC(=O)N1C(=O)[C@@]2(c3cc(C#CC4(O)CCCCCC4)ccc31)[C@H](C(=O)N1CCCCCCC1)[C@H]1C(=O)O[C@H](c3ccccc3)[C@H](c3ccccc3)N1[C@@H]2c1ccccc1OCCO`, the z-score was 0.71 (inactive).

With `COC(=O)c1ccc(OC)c(/C=C\CC(OC(C)=O)c2ccccc2)c1` (stereo not given), the z-score is -1.17 (inactive).

With `Cc1ccc([C@H]2C(C(=O)O)=C[C@@H](C)N2S(=O)(=O)c2ccc(C)cc2)cc1`, the z-score was -0.704 (inactive).

`NCCCCCCNC(=O)[C@H]1C[C@H]2C(=O)NCC(=O)N2[C@H]1c1cccc(OCCO)c1`: the z-score is -1.42 (inactive).

With `COc1ccc(CCN2C(=O)[C@@]3(Cc4ccccc42)c2ccccc2C(=O)N(Cc2ccccc2Cl)[C@H]3c2ccc(CO)cc2)cc1`, the z-score is -0.542 (inactive).

As for `C=CC[C@@H](OC(=O)Nc1ccc(OC)cc1)c1ccc(O)c2ccccc12`, the z-score was -16.6 (active).

Regarding `CC(C)C[C@@H]1NC(=O)[C@@H]2C[C@H](C(=O)NCCCCCC[N+](C)(C)C)[C@H](c3ccc(O)cc3)N2C1=O`, the z-score is 0.54 (inactive).

As to `O=C1C=CC(=O)[C@@H]2CC(COc3ccccc3)=C3[C@@H](CCc4ccccc4)OB(O)C[C@@H]3[C@H]12`, the z-score is -6.89 (inactive).

On to `CN(C)CCCCNC(=O)[C@H]1C[C@H]2C(=O)N[C@@H](Cc3ccccc3)C(=O)N2[C@H]1c1ccc(O)cc1`, for which the z-score is -0.5 (inactive).

`CCCC[C@H]1OB(O)C[C@H]2C1=C(C)C[C@H]1C(=O)N(Cc3ccccc3)C(=O)[C@H]12`: the z-score was -5.14 (inactive).

Consider `C=C[C@@H](COC(C)=O)N(Cc1ccc([N+](=O)[O-])cc1)S(=O)(=O)c1ccc(Br)cc1`, for which the z-score is -0.367 (inactive).

Consider `COc1ccc([Si](C)(C)[C@@H]2[C@@H](CCn3cc([C@H](O)c4ccccc4)nn3)O[C@]3(C(=O)N(Cc4ccc(N5C(=O)c6cccc7cccc5c67)cc4)c4ccccc43)[C@H]2C)cc1`, for which the z-score was -0.349 (inactive).

For `CC(C)(C)OC(=O)CC[C@@]1(C(=O)NCCN2CCOCC2)N=C(c2ccc(OCCCO)cc2)O[C@@H]1c1ccccc1`, the z-score was -0.712 (inactive).

In the case of `O=C1O[C@@H](c2ccccc2)[C@@H](c2ccccc2)N2[C@@H](c3ccccc3OCCO)[C@]3(C(=O)Nc4ccc(C#CC5(O)CCCCCC5)cc43)[C@@H](C(=O)Nc3nc4ccccc4s3)[C@H]12`, the z-score is 0.193 (inactive).

On to `COCCOC(=O)N1C(=O)[C@@]2(c3cc(C#CCNC(N)=O)ccc31)[C@H](c1ccc(OCCO)cc1)N1[C@H](c3ccccc3)[C@H](c3ccccc3)OC(=O)[C@H]1[C@@H]2C(=O)N1CCc2cc(OC)c(OC)cc2C1`, for which the z-score was 2.29 (inactive).

Take `CCOC(=O)C[C@H]1[C@H](OC(=O)c2ccc(C(=O)c3ccccc3)cc2)[C@@H](NC(=O)C2CCCCC2)c2cc(OCCCO)ccc2N1C(=O)c1ccccc1`: the z-score is -0.153 (inactive).

Take `CC(C)=CCCC(C)=CC(O)C1C=CC2C(=O)N(c3ccccc3)C(=O)C2N1Nc1ccccc1` (stereo not given): the z-score was -1.66 (inactive).

On to `COC(=O)[C@@]1(Cc2ccc(OC)cc2)[C@H]2c3cc(C(=O)N4CCCC4)n(CCc4c[nH]c5cc(F)ccc45)c3C[C@H]2CN1C(=O)c1ccccc1`, for which the z-score is 1.15 (inactive).

As to `Cc1ccc(F)cc1S(=O)(=O)N[C@@H]1CCN(Cc2ccc(-c3ccccc3)cc2)C1`, the z-score is -19.1 (active).

`COC(=O)[C@@]1(Cc2ccc(OC)cc2)[C@H]2c3cc(C(=O)N(C)C)n(Cc4c(OC)[nH]cc(C)c4=O)c3C[C@H]2CN1C(=O)c1ccccc1`: the z-score was 0.87 (inactive).

Take `[N-]=[N+]=Nc1ccccc1[C@H]1OC(c2ccc(OCCCO)cc2)=N[C@@]1(CCS(=O)(=O)c1ccccc1)C(=O)O`: the z-score is -1.65 (inactive).

Consider `COC(=O)c1ccc(C(O)C2C=CC3C(=O)N(C)C(=O)C3N2NC(=O)OC(C)(C)C)o1` (stereo not given), for which the z-score is 0.483 (inactive).

As to `CC=CC(O)C1C=CC2C(=O)N(c3ccccc3)C(=O)C2N1Nc1ccc(C(C)C)cc1` (stereo not given), the z-score is 0.474 (inactive).

On to `O=C1C[C@@](C(=O)NC2CC2)(c2ccc([N+](=O)[O-])cc2)[C@@H](c2ccc(CO)cc2)N1CC12CC3CC(CC(C3)C1)C2`, for which the z-score is -0.369 (inactive).

As to `COc1ccc(C(O)C2C=CC3C(=O)N(C)C(=O)C3N2Nc2ccccc2)cc1OCc1ccccc1` (stereo not given), the z-score was -12.9 (active).

For `[N-]=[N+]=NCc1ccccc1C[C@@]1(C(=O)N2CCOCC2)N=C(c2ccc(OCCCO)cc2)O[C@@H]1c1ccccc1CN=[N+]=[N-]`, the z-score was 0.418 (inactive).

For the compound `CN1C(=O)C2C=CC(C(O)c3ccccn3)N(Nc3ccccc3)C2C1=O` (stereo not given), the z-score was 0.727 (inactive).

Regarding `COc1ccc(C#Cc2ccc3c(c2)[C@]2(C(=O)N3)[C@H](c3ccc(O)cc3)N3[C@H](c4ccccc4)[C@H](c4ccccc4)OC(=O)[C@H]3[C@@H]2C(=O)N2CCCCCCC2)cc1`, the z-score was -1.15 (inactive).

`O=C1OCCC=C[C@H]2OC34C=CCN(Cc5ccccc5)C(=O)[C@H]3N(CCCCCO)C(=O)[C@@H]4C12` (stereo not given in full): the z-score was -0.266 (inactive).

For the compound `COC(=O)C(CC#Cc1ccc2c(c1)[C@]1(C(=O)N2)[C@H](C(=O)NC[C@H](O)c2ccccc2)[C@H]2C(=O)O[C@H](c3ccccc3)[C@H](c3ccccc3)N2[C@@H]1c1ccc(OCCO)cc1)C(=O)OC`, the z-score is 1.77 (inactive).

As to `COCCOC(=O)N1C(=O)[C@@]2(c3cc(C#CCNC(N)=O)ccc31)[C@H](c1ccc(O)cc1)N1[C@H](c3ccccc3)[C@H](c3ccccc3)OC(=O)[C@H]1[C@@H]2C(=O)NC[C@H](O)c1ccccc1`, the z-score was 0.947 (inactive).

With `COC(=O)[C@@]1(Cc2ccccc2)[C@H]2c3cc(C(=O)N4CCCC4)n(Cc4ccc(C)o4)c3C[C@H]2CN1C(=O)c1ccccc1`, the z-score was 0.476 (inactive).

As for `COCC(=C=CC[C@H](O)c1ccc(OCCO)cc1)C[C@H](O)c1cc(Cl)cc(Cl)c1O`, the z-score was -18 (active).
